Screens from PubChem.
pPAFAH FP inh: inhibitors of human plasma PAF acetylhydrolase (pPAFAH); Q13093; recombinant pPAFAH, FP-rhodamine probe fluorescence polarization; inhibition, % at 3.39 µM; 330,000 tested, 1.5% active; AID 463082;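 active means inhibition above the mean inhibition across the screen plus 3 SD, cut at about 25% in these data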;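 further: inhibitors block binding of the rhodamine activity-based probe so polarization drops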
PAFAH1B2 FP inh: inhibitors of human PAFAH1B2. P68402. recombinant PAFAH1B2, FP-rhodamine activity probe, fluorescence polarization. inhibition, % at 3.39 µM. 340,000 tested, 1.2% active;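 active means inhibition above the mean of all tested compounds plus 3 SD, cut at about 24% in these data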
ZTA counter: blocks Epstein-Barr virus ZTA, an EBNA-1 counter-screen | 320,000 tested, 0.15% active | ZTA-DNA binding, fluorescence polarization | inhibition, % at 11 µM | AID 2234 | P03206; in the data active means inhibition above about 33%
Target sequence (P03206 whole entry, looked up): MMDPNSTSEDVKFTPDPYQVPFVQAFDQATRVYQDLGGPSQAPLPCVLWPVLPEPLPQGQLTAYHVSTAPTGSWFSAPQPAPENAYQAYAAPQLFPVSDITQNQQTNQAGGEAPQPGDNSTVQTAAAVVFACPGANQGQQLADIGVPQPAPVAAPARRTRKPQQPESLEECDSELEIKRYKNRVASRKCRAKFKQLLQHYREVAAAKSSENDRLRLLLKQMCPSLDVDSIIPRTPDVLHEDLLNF
EBNA-1 inhibitor: blocks EBNA-1 binding to DNA | EBNA-1 DNA binding, fluorescence polarization | inhibition, % at 14.8 µM | 300,000 tested, 0.34% active | AID 1950; in the data active means inhibition above about 28%
PAFAH1B3 inh: PAFAH1B3 (human) inhibition | 340,000 tested, 0.28% active | recombinant PAFAH1B3, FP-rhodamine probe, fluorescence polarization | inhibition, % at 3.39 µM | AID 492972 | Q15102;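 active means inhibition above the screen-wide average of all tested compounds plus 3 SD, cut at about 25% in these data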
PAFAH2 inh: PAFAH2 (human) inhibition | Q99487 | recombinant PAFAH2, FP-rhodamine activity probe, fluorescence polarization | inhibition, % at 3.39 µM | 340,000 tested, 0.99% active | AID 492956;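 active means inhibition above the mean over all tested compounds plus 3 SD, cut at about 30% in these data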;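 further: inhibitors block probe labeling of enzyme so polarization drops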
EBNA-1 inh conf: EBNA-1 (EBV) inhibition, confirmation | shares compounds with EBNA-1 inhibitor | inhibition, % at 14.8 µM | 830 tested, 35% active | Recombinant EBNA-1 DBD, Cy5-DNA fluorescence polarization;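 active means mean inhibition across replicates above a set limit taken from the earlier primary screen, cut at about 28% in these data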
ZTA DNA inh trip: ZTA (EBV) inhibition, triplicate counter-screen; inhibition, % at 11.1 µM; shares compounds with EBNA-1 inhibitor; Zta-ZRE DNA binding, Cy5 fluorescence polarization; 830 tested, under 10 active; AID 2328;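 active means mean inhibition over triplicates above a set limit taken from the primary EBNA-1 screen, cut at about 37% in these data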;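 further: purified full length Zta protein with Cy5 labeled ZRE DNA probe; inhibitors lower polarization by freeing the labeled DNA probe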
A number is an active result; i = inactive; nt = no result shown; + = active, no number. This is a sample that favours compounds with a hit; in the whole collection about 2.9% have one here.

SMILES	pPAFAH FP inh	PAFAH1B2 FP inh	ZTA counter	EBNA-1 inhibitor	PAFAH1B3 inh	PAFAH2 inh	EBNA-1 inh conf	ZTA DNA inh trip
CCCCC(=O)NC1(C(F)(F)F)NC(=O)N(Cc2ccccc2)C1=O (centres undefined)	i	i	i	i	i	i	nt	nt
O=S(=O)(c1ccc(Cl)cc1)N1CCCCCC1	i	i	i	i	i	i	nt	nt
Cc1cc(C)cc(NC(=O)N2CCCN(Cc3c(F)cccc3Cl)CC2)c1	i	i	i	i	i	i	nt	nt
COc1ccc(N2CCN(C(=S)NCCc3ccccc3)CC2)cc1	i	i	i	i	i	i	nt	nt
O=C1CCC/C=C\C[C@@H](CC(=O)N(CCO)Cc2ccccc2)C(=O)N[C@H](Cc2c[nH]c3ccccc23)CO1	i	i	nt	nt	i	i	nt	nt
COc1cc(CNC2CCCCCCC2)cc(Cl)c1OC	i	i	i	90	i	i	i	i
O=C(NCCCN1CCOCC1)c1cnccn1	i	i	i	i	i	i	nt	nt
CC(=O)c1cccc(NC(=O)c2ccc(-c3ccccc3[N+](=O)[O-])o2)c1	i	i	i	36	i	i	i	i
CCn1c(SCC(=O)c2c[nH]c3ccccc23)nnc1-c1cccs1	i	i	i	30	i	i	i	i
Cc1cc(C(=O)CSc2nnnn2-c2ccccc2)c(C)n1CC1CCCO1 (centres undefined)	i	i	i	151	i	i	93	i
O=C(c1ccccc1F)N1CCN(S(=O)(=O)c2ccc(S(=O)(=O)N3CCCCCC3)cc2)CC1	i	i	i	31	i	i	33	i
Cc1cc(C)c(NS(=O)(=O)c2ccc3c(c2)NC(=O)CCS3)c(C)c1	i	i	i	i	i	i	nt	nt
CCC(=O)Nc1ccc(Cl)c(NC(=S)NC(=O)COc2ccc(Cl)cc2)c1	i	i	i	58	i	i	i	i
O=C(Cc1coc2cc(O)ccc12)NNC(=O)c1ccc(Br)s1	i	i	nt	nt	i	i	nt	nt
C/C(=N\NC(=O)c1c(Br)c(C)nn1C)c1ccc(NC(=O)c2ccoc2C)cc1	i	i	i	63	i	i	72	i
CCCCCNC(=O)c1c[nH]c2ccc(S(=O)(=O)N3CCC4(CC3)OCCO4)cc2c1=O	i	i	i	29	i	i	i	i
O=C(NNC(=O)C1CCN(S(=O)(=O)c2ccc(Cl)cc2)CC1)c1ccc(S(=O)(=O)N2CCCCC2)cc1	i	i	i	31	i	i	i	i
CCOC(=O)c1cnc(SCc2cccc3ccccc23)nc1N	i	i	i	105	i	i	i	i
Cc1ccc(S(=O)(=O)N(CC(=O)N/N=C\c2cccs2)c2cccc3cccnc23)cc1	i	i	i	32	i	i	28	i
Nc1nc(SCC(=O)N2CCCC2)[nH]c(=O)c1-c1ccccc1	i	i	i	i	i	i	nt	nt
COCCn1c(SCC(=O)Nc2ccccc2OC)nc2c([nH]c3ccccc32)c1=O	i	i	i	30	i	i	i	i
CCOC(=O)C1(C(F)(F)F)N=C(c2cccnc2)OC(N2CCCCC2)=N1 (centres undefined)	i	i	i	i	i	i	nt	nt
COc1cc(Cn2c(N)c(C#N)c3nc4ccccc4nc32)cc(OC)c1	i	i	i	92	i	i	i	i
CCOc1cc(OCC)c(C(C)=O)cc1OCC	i	i	i	nt	i	i	nt	nt
CCCc1cc(C(=O)N2CCCC(C(=O)c3cc(C)c(OC)c(C)c3)C2)n(C)n1 (centres undefined)	i	i	i	i	i	i	nt	nt
O=C(N/N=C/c1coc2ccccc2c1=O)c1ccncc1	nt	i	nt	nt	i	i	nt	nt
COc1cccc(NC(=O)c2ccc3nc(C)sc3c2)c1	i	i	i	i	i	i	nt	nt
O=C(Nc1cc(Cl)cc(Cl)c1)c1ccc(Cn2c(=O)[nH]c3ccsc3c2=O)cc1	i	i	i	36	i	i	29	i
O=c1c2cc(N3CCOCC3)ccc2[nH]c(=S)n1Cc1cccc(Cl)c1	i	i	i	30	i	i	i	i
CCc1cccc(CC)c1NC(=O)COC(=O)/C(C#N)=C/c1ccc(OC)cc1	i	i	i	46	i	i	i	i
